# Screening results: PubChem BioAssay, The Scripps Research Institute Molecular Screening Center
# PAD4 inh – inhibitors of human PAD4; Q9UM07; recombinant PAD4, RCA probe fluorescence polarization; AID 485272; inhibition, % at 6.36 µM; 0.41% of 330,000 active;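 active = percent inhibition above a cutoff equal to the mean of all tested compounds plus 3 SD, cut at about 15% in these data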;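 also: 0% = PAD4 with RCA probe and DMSO and 100% = probe without PAD4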
# LYPLA1 counter – LYPLA1 (human) inhibition in PME1 counter-screen; 0.16% of 320,000 active; inhibition, % at 5.9 µM; recombinant LYPLA1, FP-Rh probe fluorescence polarization; O75608;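 active = inhibition above the mean of all tested compounds plus 3 SD, set per campaign, cut at about 14% in these data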;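 also: inhibitors block serine hydrolase probe labeling of LYPLA1 so polarization falls; 0% = enzyme with DMSO and 100% = wells lacking LYPLA1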
# GSTO1 counter – GSTO1 inhibition, counter-screen for RBBP9 inhibitors. P78417. recombinant GSTO1, activity-based probe fluorescence polarization. inhibition, % at 5.96 µM. 1.1% of 300,000 active. AID 1974;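 active = inhibition above the campaign mean inhibition plus 3 SD, cut at about 35% in these data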;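 also: 0% = GSTO1-1 with DMSO and 100% = wells lacking GSTO1-1 enzyme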
# PME-1 inh – PME-1 (human) inhibition; 0.53% of 320,000 active; recombinant PME-1, FP-Rh probe fluorescence polarization; inhibition, % at 5.9 µM;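 active = inhibition above the campaign mean of all compounds plus 3 SD, cut at about 26% in these data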;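 also: competitive labeling of PME-1 active site by serine hydrolase directed probe; 0% = PME-1 with DMSO and 100% = wells lacking PME-1 enzyme; inhibitors block probe labeling so polarization falls and inhibition rises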
# Target sequence (Q9Y570 whole entry, looked up): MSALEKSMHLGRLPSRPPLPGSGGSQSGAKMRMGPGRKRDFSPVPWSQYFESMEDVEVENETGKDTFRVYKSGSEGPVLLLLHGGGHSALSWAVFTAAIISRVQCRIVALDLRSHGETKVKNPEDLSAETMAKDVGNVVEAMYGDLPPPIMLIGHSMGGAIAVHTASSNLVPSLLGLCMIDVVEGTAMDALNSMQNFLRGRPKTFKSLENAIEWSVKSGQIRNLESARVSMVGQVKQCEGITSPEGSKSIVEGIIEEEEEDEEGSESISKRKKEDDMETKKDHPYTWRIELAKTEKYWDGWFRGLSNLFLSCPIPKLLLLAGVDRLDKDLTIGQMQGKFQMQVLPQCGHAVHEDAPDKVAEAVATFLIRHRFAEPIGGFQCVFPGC
# LYPLA2 counter – blocks human lysophospholipase 2, a PME1 counter-screen. O95372. recombinant LYPLA2, FP-Rh probe fluorescence polarization. inhibition, % at 5.9 µM. 0.38% of 320,000 active. AID 2177;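 active = inhibition above the screen-wide mean plus 3 SD, limit set per campaign, cut at about 26% in these data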;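 also: 0% = LYPLA2 with DMSO and 100% = wells lacking LYPLA2 enzyme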
# Target sequence (O95372 whole entry, looked up): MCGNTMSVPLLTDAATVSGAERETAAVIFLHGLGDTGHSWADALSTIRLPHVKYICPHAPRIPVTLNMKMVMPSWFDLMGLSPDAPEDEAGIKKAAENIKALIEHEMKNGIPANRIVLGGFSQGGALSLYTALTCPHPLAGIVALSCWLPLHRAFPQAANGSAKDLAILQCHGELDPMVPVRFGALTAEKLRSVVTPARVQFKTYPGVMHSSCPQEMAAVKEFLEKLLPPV
# Fam108B counter – counter-screen for RBBP9 inhibitors: inhibitors of mouse Fam108B; inhibition, % at 9.51 µM; 0.33% of 300,000 active; recombinant Fam108B, FP-Rh probe fluorescence polarization;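 active = inhibition above the screen mean inhibition plus 3 SD, computed separately per campaign, cut at about 18% in these data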;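 also: inhibitors lower polarization as less probe binds the enzyme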
# LYPLA1 confirm – counter-screen for PME1 inhibitors: confirmation of human LYPLA1 inhibitors. shares compounds with LYPLA1 counter. recombinant LYPLA1, FP-Rh probe fluorescence polarization. inhibition, % at 5.9 µM. 69% of 480 active;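 active = mean inhibition across replicates above the hit cutoff set in the primary screen, cut at about 15% in these data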;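 also: loss of FP-Rh probe labeling of LYPLA1 seen as lower polarization; 0% = LYPLA1 with DMSO and 100% = wells lacking LYPLA1 enzyme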
# Numbers without * were called inactive; . = no result shown. Most compounds without a hit are left out; they make up all but 1.8% or so of the library.
SMILES,PAD4 inh,LYPLA1 counter,GSTO1 counter,PME-1 inh,LYPLA2 counter,Fam108B counter,LYPLA1 confirm
Cc1ccc2nc(-c3sc4nc(C)cc(C)c4c3N)[nH]c2c1,-1,15*,-2,30*,9,4,2
Cc1ccc(C(=O)C2CCN(C(=O)c3ccc(C)cc3)CC2)cc1,-3,-1,3,8,7,0,.
COc1cc(/C=N/N2CCN(Cc3ccc(Cl)cc3)CC2)cc(Br)c1O,-2,49*,4,2,22,-1,54*
C=CCSc1nnc(CCCCCN2C(=O)c3cccc4cccc(c34)C2=O)o1,-2,27*,1,-2,10,-1,39*
CCOC(=O)c1ccc(N2C(=O)c3n[nH]c(C)c3C2c2ccc(OC)c(OC)c2)cc1 (stereo not given),0,29*,-2,0,9,-5,42*
CN(C)C=Nc1c(Br)cc(Br)c2nonc12,-25,14*,6,6,-2,12,-1
COc1ccnc(Oc2ccc(C)cc2C)c1C#N,-2,-2,5,-2,1,4,.
O=C(CCC(=O)NNC(=S)Nc1ccccc1)NCc1ccccc1,0,-4,0,0,3,0,.
Cc1cccc(OCCNc2nc3c(c(=O)n(C)c(=O)n3C)n2C)c1,0,0,5,-1,4,-6,.
Nc1ccc2[nH]ncc2c1,-11,2,8,-1,0,-2,.
COc1ccc(NC(=O)C2CCC(CNc3c(N4CCCCC4)c(=O)c3=O)CC2)cc1OC (stereo not given),-3,17*,3,-1,2,-3,21*
CCOc1ccc(S(=O)(=O)Nc2ncn[nH]2)cc1,1,1,1,1,2,2,.
Cc1c(F)cccc1NC(=O)c1ccc2c(c1)CCN2S(C)(=O)=O,1,1,4,3,3,-2,.
Cc1ccc(NC(=O)CN(C)C(=O)COC(=O)CCS(=O)(=O)c2ccc(C)cc2)cc1,-4,-2,5,-3,1,0,.
COc1ccc(Cl)cc1NC(=O)CN1CCC(n2nnc3ccccc32)CC1,2,15*,3,2,-3,2,19*
CCOC(=O)c1c(NC(=O)COC(=O)CCOc2ccc(C)cc2)sc(C(=O)N(C)C)c1C,1,-2,11,2,0,1,.
COc1ccc(-c2cc(=O)[nH]c(=O)[nH]2)cc1,-4,3,-11,-3,-4,-1,.
CC(C)Sc1nnc([C@H](Cc2c[nH]c3ccccc23)NC(=O)OC(C)(C)C)o1,6,46*,2,-6,5,1,2
CCOC(=O)/C(C#N)=C1\C(=O)N(Cc2ccccc2)c2ccccc21,7,1,4,1,5,0,.
CCOC(=O)C1(O)CSc2nc3sc(C(=O)O)c(C)c3c(=O)n21 (stereo not given),0,14*,2,4,13,-2,5
COn1c(-c2ccccc2)nc2ccc(Cl)cc21,-1,50*,-1,3,-3,-1,-1
CC(NC(=O)c1ccco1)C(=O)N1CCN(c2cccc(C(F)(F)F)c2)CC1 (stereo not given),-6,34*,.,11,17,.,45*
COc1cc(NC(=O)Cn2ncc3c2-c2ccccc2OC3)cc(OC)c1OC,13,20*,10,21,11,13,2
NS(=O)(=O)c1cccc(NC(=O)COC(=O)Cn2cc(C(F)(F)F)ccc2=O)c1,0,-1,.,0,1,.,.
CN(C)CCNC(=O)C(=O)NCC1CCCN1S(=O)(=O)c1cccs1 (stereo not given),-1,2,-2,3,6,-1,.
SMILES,PAD4 inh,LYPLA1 counter,GSTO1 counter,PME-1 inh,LYPLA2 counter,Fam108B counter,LYPLA1 confirm
Cc1noc(NS(=O)(=O)c2ccc(N/C=C\C(=O)c3ccc(Br)cc3)cc2)c1C,-2,16*,8,10,8,3,34*
COc1ccccc1/C=C/C=N/N1CCN(Cc2ccc(Cl)cc2)CC1,-1,19*,2,1,21,0,26*
Cc1ccc(NC(=O)CN2C(=O)S/C(=C/c3ccncc3)C2=O)cc1,-1,2,-17,1,8,4,.
CC(C)C1Nc2ccc(C(=O)O)cc2C2C=CCC21 (stereo not given),2,-5,2,-8,1,8,.
O=C1C(Cc2c[nH]c3ccccc23)NC(=S)N1Cc1ccccc1 (stereo not given),-4,38*,8,2,-7,4,1
CCC1CCCCN1S(=O)(=O)c1ccc2c(c1)CCN2C(=O)C1CCC1 (stereo not given),-4,5,8,3,4,-2,.
C#CCOCCOCCOCCNc1nc(N2CCN(C(=O)[C@H](Cc3cc4ccccc4[nH]3)n3cc([C@@H](N)C(C)CC)nn3)CC2)nc(N2CCN(C(=O)[C@H](Cc3cc4ccccc4[nH]3)n3cc([C@@H](N)Cc4ccc(O)cc4)nn3)CC2)n1 (stereo not given in full),-6,17*,-5,-28,-20,-19,34*
COCCNC(=O)C1Nc2ccc(C(F)(F)F)cc2C2C=CCC12 (stereo not given),-2,1,3,4,0,2,.
O=[N+]([O-])c1ccc(O)c(/C=N/n2c(-c3ccccc3)n[nH]c2=S)c1,0,-2,7,4,-3,2,.
CCOC(=O)C1(S(=O)(=O)c2ccccc2)CCN(Cc2ccc(Cl)cc2)CC1,-7,2,0,-4,10,0,.
Cc1ccsc1C1Nc2ccc3ncccc3c2C2=C1C(=O)CCC2 (stereo not given),1,28*,-1,16,1,-1,31*
O=C(COC(=O)C1CC2C=CC1C2)Nc1cccc(S(=O)(=O)N2CCCCCC2)c1 (stereo not given),1,37*,-5,6,17,-2,46*
CCOC(=O)CCCSc1nnc(CCCCCN2C(=O)c3cccc4cccc(c34)C2=O)o1,2,45*,-2,-4,20,-5,52*
COc1ccc([N+](=O)[O-])cc1NC(=O)C(C)N1CCN(C(=O)c2ccco2)CC1 (stereo not given),-4,16*,-6,-5,-2,-4,22*
CSC(=NC#N)N1CCN(c2ccc([N+](=O)[O-])cc2)CC1,-3,19*,3,1,14,3,24*
Cc1ccc(/C=N/N2CCN(c3ccccn3)CC2)o1,-2,0,11,-3,2,0,.
Cc1cc(Nc2ccc(O)cc2)ccc1N,35*,16*,.,36*,21,.,0
COC(=O)c1ccc(Oc2ccc(S(=O)(=O)N3CCCCC3)cc2N)cc1,2,26*,-5,3,17,-1,47*
CN=C(Nc1cc(C)nn1CCC#N)c1ccccc1,-2,0,0,-1,-2,0,.
Cc1oc2cc(O)ccc2c(=O)c1Oc1ccc(F)cc1,0,-6,-10,-2,6,-3,.
